# Source: PubChem BioAssay
# In the library only some 1.8% were active in any assay of this set; here they are far more common.
# LYPLA2 counter: LYPLA2 inhibitors, primary screen, counter-screen for PME1 inhibitor project, biochemical, fluorescence polarization, FP-Rh probe ABPP; Acyl-protein thioesterase 2 (Homo sapiens), O95372; recombinant LYPLA2; inhibition, % at 5.9 µM; 0.38% of 320,000 active; AID 2177, 2009;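 active = inhibition above the screen-wide mean plus 3 SD, limit set per campaign, cut at about 26% in these data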;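 also: 0% = LYPLA2 with DMSO and 100% = wells lacking LYPLA2 enzyme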
# Target sequence (O95372 whole entry, looked up): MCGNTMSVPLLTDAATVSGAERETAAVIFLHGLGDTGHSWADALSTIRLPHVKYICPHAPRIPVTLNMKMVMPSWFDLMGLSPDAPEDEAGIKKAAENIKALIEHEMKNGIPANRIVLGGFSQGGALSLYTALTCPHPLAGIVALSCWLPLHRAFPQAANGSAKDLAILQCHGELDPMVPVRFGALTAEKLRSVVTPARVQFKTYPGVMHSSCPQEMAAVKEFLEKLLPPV
# PAD4 FP inh: human PAD4 inhibitors, primary screen, biochemical, fluorescence polarization, 1536-well format; 0.41% of 330,000 active; Protein-arginine deiminase type-4 (Homo sapiens), Q9UM07; recombinant PAD4, RCA probe fluorescence polarization; inhibition, % at 6.36 µM;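 active = percent inhibition above a cutoff equal to the mean of all tested compounds plus 3 SD, cut at about 15% in these data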;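 also: 0% = PAD4 with RCA probe and DMSO and 100% = probe without PAD4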
# Fam108B counter: mouse Fam108B serine hydrolase inhibitors, primary screen, counter-screen for RBBP9 inhibitor project, biochemical, fluorescence polarization; inhibition, % at 9.51 µM; AID 1947, 2009; recombinant Fam108B, FP-Rh probe fluorescence polarization; 0.33% of 300,000 active;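 active = inhibition above the screen mean inhibition plus 3 SD, computed separately per campaign, cut at about 18% in these data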;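 also: inhibitors lower polarization as less probe binds the enzyme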
# PME-1 primary: PME-1 inhibitors via competitive probe labeling, primary screen, biochemical, fluorescence polarization, FP-Rh probe, HTS. recombinant PME-1. inhibition, % at 5.9 µM. 0.53% of 320,000 active. AID 2130, 2009;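 active = inhibition above the campaign mean of all compounds plus 3 SD, cut at about 26% in these data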;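 also: competitive labeling of PME-1 active site by serine hydrolase directed probe; 0% = PME-1 with DMSO and 100% = wells lacking PME-1 enzyme; inhibitors block probe labeling so polarization falls and inhibition rises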
# GSTO1 counter: inhibitors of recombinant GSTO1, primary screen, counter-screen for RBBP9 inhibitor project, biochemical, fluorescence polarization; Glutathione S-transferase omega-1 (Homo sapiens), P78417; activity-based probe fluorescence polarization; inhibition, % at 5.96 µM; 1.1% of 300,000 active; AID 1974, 2009;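 active = inhibition above the campaign mean inhibition plus 3 SD, cut at about 35% in these data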;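 also: 0% = GSTO1-1 with DMSO and 100% = wells lacking GSTO1-1 enzyme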
# Target sequence (P78417 whole entry, looked up): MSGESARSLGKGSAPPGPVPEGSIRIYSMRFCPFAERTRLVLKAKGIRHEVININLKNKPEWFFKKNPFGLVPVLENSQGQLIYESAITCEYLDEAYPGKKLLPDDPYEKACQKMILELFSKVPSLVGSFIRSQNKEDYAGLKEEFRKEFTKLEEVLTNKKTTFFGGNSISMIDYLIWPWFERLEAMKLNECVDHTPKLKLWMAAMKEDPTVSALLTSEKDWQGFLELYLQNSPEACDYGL
# LYPLA1 inh: LYPLA1 inhibitors, primary screen, counter-screen for PME1 inhibitor project, biochemical, fluorescence polarization, FP-Rh probe ABPP. Acyl-protein thioesterase 1 (Homo sapiens), O75608. 0.16% of 320,000 active. recombinant LYPLA1. inhibition, % at 5.9 µM. AID 2174, 2009;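 active = inhibition above the mean of all tested compounds plus 3 SD, set per campaign, cut at about 14% in these data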;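 also: inhibitors block serine hydrolase probe labeling of LYPLA1 so polarization falls; 0% = enzyme with DMSO and 100% = wells lacking LYPLA1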
# GSTO1 inh conf: GSTO1 inhibitor hit confirmation, counter-screen for RBBP9 inhibitor project, biochemical, fluorescence polarization, triplicate. recombinant GSTO1, probe fluorescence polarization. 54% of 2,400 active. AID 2176, 2009. shares compounds with GSTO1 counter. inhibition, % at 5.96 µM;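 active = inhibition above the primary screen's cutoff, its mean inhibition plus 3 SD, cut at about 35% in these data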;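 also: loss of polarization as inhibitors block binding of rhodamine sulfonate ester activity probe; 0% = GSTO1 with DMSO and 100% = wells lacking GSTO1 enzyme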
# Active calls of the source: *; . = no result shown.
SMILES,LYPLA2 counter,PAD4 FP inh,Fam108B counter,PME-1 primary,GSTO1 counter,LYPLA1 inh,GSTO1 inh conf
COc1ccc(Cl)cc1NC(=O)CN(C)C(=O)CSc1ccc2c(c1)OCCO2,-2,-3,.,3,.,-1,.
O=C(/C=C/c1ccc(O)c(O)c1)NC(=O)c1ccccc1O,-5,1,-6,-11,55*,-4,32
COc1ccccc1-c1nnc(SCC(=O)NC2CC2)n1C,6,-6,.,2,.,1,.
Cc1nn(CC(=O)N2CCN(c3ccccn3)CC2)c(=O)c2cc3sccc3n12,-2,-3,-1,-5,-14,-3,.
CCCCn1c(NC(=O)c2ccc(Br)o2)c(S(=O)(=O)c2ccccc2)c2nc3ccccc3nc21,-2,-12,8,5,58*,-3,67*
Cc1cc(/C=C2\SC(=S)NC2=O)c(C)n1-c1ccccc1,0,-9,7,0,25,0,.
CCOc1ccc(C2C(C(=O)/C=C/c3ccco3)=C(O)C(=O)N2CCN2CCOCC2)cc1OC (centres undefined),-11,-3,-2,-8,38*,-5,6
O=C(COC(=O)c1ccc([N+](=O)[O-])s1)NC(=O)NCc1ccccc1,19,-3,7,9,51*,3,17
CCN(CC)c1ccc(NC(=O)CSC(=O)c2ccccc2)cc1,.,2,.,.,.,.,.
CC1=C(C(=O)Nc2ccccc2C(=O)N2CCC(C)CC2)SCCO1,3,-2,4,2,-61,2,.
Cc1ccc(NC(=O)COC(=O)CCc2ccc(S(=O)(=O)N3CCOCC3)cc2)cc1F,-2,-4,0,-6,40*,-2,4
Cc1noc(NS(=O)(=O)c2ccc(NC(=O)CSc3ncccn3)cc2)c1C,8,2,1,1,55*,3,29
COC(=O)CCCC1=CC2=C(c3ccccc3)C(=O)C(C)(OC(=O)C3CCCC3)C(=O)C2=CN1C1CCCCC1 (centres undefined),-4,-5,4,4,38*,-2,17
CCOc1cccc(C=Nc2cc(C)cc(C)c2O)c1O,6,-5,4,12,45*,3,-1
O=C1c2cc([N+](=O)[O-])cc3cc([N+](=O)[O-])cc(c23)C(=O)N1c1ccccn1,4,13,6,-1,42*,-1,7
CC1=CC(C)(C)N2C(=O)C3(SCC(=O)N3c3ccc(O)cc3)c3cc(C)cc1c32 (centres undefined),-3,-6,4,0,-7,-1,.
COc1ccc(Cl)cc1C(=O)NNC(=O)c1[nH]c(C)c(C(C)=O)c1C,.,-8,.,.,.,.,.
CN(C(=O)COC(=O)Cc1c(F)cccc1Cl)c1c(N)n(Cc2ccccc2)c(=O)[nH]c1=O,8,-2,.,4,.,6,.
COc1cc(C=O)ccc1OCc1ccc(Cl)nc1,11,-1,3,9,10,0,.
CCOC(=O)c1c(C)n(-c2ccc(C)cc2)c2c(C(C(C)=O)C(=O)O)c(Br)c(O)c(O)c12 (centres undefined),-3,-1,15,-1,64*,-1,8
O=C(O)CN1C(=O)CC(c2ccccc2)CC1=O,3,-4,2,-6,3,0,.
COc1cccc2c1OC1(C)CC2NC(=O)N1c1cccc(C(=O)N2CCN(c3ccccc3)CC2)c1 (centres undefined),1,2,4,1,4,0,.
O=C(CCc1ccc(O)cc1)c1c(O)cc(O)cc1O,1,0,6,5,46*,-3,19
CCOC(=O)c1c(C)nc2c(c1-c1ccccc1)C(=O)c1ccccc1-2,6,-5,4,5,-1,3,.
COc1ccc(N2CCN(c3ccc(NC(=O)/C=C\C(=O)O)cc3)CC2)cc1,6,30*,5,2,74*,1,3
SMILES,LYPLA2 counter,PAD4 FP inh,Fam108B counter,PME-1 primary,GSTO1 counter,LYPLA1 inh,GSTO1 inh conf
CN(C)c1ccc(N=Cc2ccco2)cc1,2,21*,1,6,73*,-3,5
CSc1cccc(NC(=O)c2[nH]c(C)c(C(C)=O)c2C)c1,-3,-1,-2,-4,-7,-11,.
O=C1CC(c2ccc(O)c(O)c2)Oc2cc(O)cc(O)c21 (centres undefined),1,-4,-7,-6,43*,-7,16
Cc1ccc(S(=O)(=O)Nc2ccc(O)c3cccnc23)cc1,2,6,-4,1,50*,0,0
CCOc1cc(CNc2ccc(O)cc2)ccc1OCc1ccc(Cl)cc1Cl,14,30*,16,29*,87*,5,3
Cc1ccc(NC2=CC(=O)C(=O)c3ccccc32)cc1,3,39*,12,15,77*,3,73*
CC(=O)Nc1ccccc1NC(=O)C/C(C)=N/NC(=O)c1cccnc1,-2,2,-1,0,1,0,.
O=C(Nc1ccc(S(=O)(=O)Nc2nccs2)cc1)c1cccc(F)c1,-8,-6,2,-3,-4,-6,.
CC(=O)Nc1ccc(N/C=C/C(=O)c2ccco2)cc1,-1,-4,0,5,2,1,.
O=C1C(Cl)=C(Nc2ccc(O)cc2)C(=O)c2ccccc21,5,3,12,21,90*,2,92*
CC(=O)N1N=C(c2ccccc2)OC1c1ccc([N+](=O)[O-])s1 (centres undefined),-2,-13,1,-5,41*,-4,14
CCn1c(COC(=O)CNC(=O)c2ccccc2F)nc2cc(S(=O)(=O)N(C)C)ccc21,-1,-1,0,7,-3,0,.
CCc1cccc(NC(=O)C2CCN(S(=O)(=O)c3ccc4c(c3)NC(=O)CO4)CC2)c1,-1,-1,1,-1,8,-5,.
CCN(CC)CCCN1C=C2C(=O)C(C)(OC(=O)C3CCCC3)C(=O)C(c3ccccc3)=C2C=C1CCCC(=O)OC (centres undefined),-2,0,6,-4,6,-5,.
C[C@@]12C(=O)N(c3ccc(Br)cc3)C(=O)N1[C@@H]1c3ccccc3OC[C@@H]1[C@H]2c1ccccc1,.,-1,.,.,.,.,.
COc1ccc(NC(=O)COC(=O)C2CC3C=CC2C3)cc1 (centres undefined),7,0,-2,-2,0,4,.
Cc1nc2cc(NS(=O)(=O)c3cccc4cccnc34)ccc2s1,0,-1,-3,3,-6,4,.
